Data: ChEMBL document CHEMBL4303097 (2020)
Over roughly 1,500 compounds, “Inhibition index” has its median near 0.17; the highest 2% begin near 1.3. Shown is part of a subset that was picked to be rich in the highest values.

tested on: SARS-CoV-2; test: Inhibition of cell viability relative to arbidol control (inhibition index > 1 indicates higher activity) measured by fluorescence (OD590nm) in Vero E6 cells infected with SARS-CoV-2 (strain BavPat1) at MOI 0.002 after 72hrs; assay type: functional, Chlorocebus sabaeus, Vero C1008

| SMILES | Inhibition index |
| --- | --- |
| Cl.Oc1ccc2c3c1O[C@H]1[C@@H](O)CC[C@@]4(O)[C@@H](C2)N(CC2CCC2)CC[C@]314 [NALBUPHINE HYDROCHLORIDE] | 0.2089 |
| C[C@]12CC[C@H](O)CC1=CC[C@@H]1[C@@H]2CC[C@]2(C)C(=O)CC[C@@H]12 [PRASTERONE] | 0.9295 |
| Cl.O=C1CC2(CCCC2)CC(=O)N1CCCCN1CCN(c2ncccn2)CC1 [BUSPIRONE HYDROCHLORIDE] | 1.176 |
| CCCC1O[C@@H]2C[C@H]3[C@@H]4CCC5=CC(=O)C=C[C@]5(C)[C@H]4[C@@H](O)C[C@]3(C)[C@]2(C(=O)CO)O1 (stereo partly drawn) [BUDESONIDE] | 0.726 |
| CN(C)[C@@H]1C(O)=C(C(N)=O)C(=O)[C@@]2(O)C(O)=C3C(=O)c4c(O)ccc(Cl)c4[C@@](C)(O)[C@H]3C[C@@H]12.Cl [CHLORTETRACYCLINE HYDROCHLORIDE] | 0.03495 |
| CCCCOc1ccc(C(=O)CCN2CCCCC2)cc1.Cl [DYCLONINE HYDROCHLORIDE] | 1.119 |
| CO[C@@H]1[C@@H](O[C@@H]2O[C@H](C)[C@@H](O[C@H]3C[C@@](C)(O)[C@@H](OC(=O)CC(C)C)[C@H](C)O3)[C@H](N(C)C)[C@H]2O)[C@@H](CC=O)C[C@@H](C)[C@@H](O)/C=C/C=C/C[C@@H](C)OC(=O)C[C@H]1OC(C)=O [JOSAMYCIN] | 0.1589 |
| Cl.Cl.Fc1ccc(C(OCCN2CCN(CCCc3ccccc3)CC2)c2ccc(F)cc2)cc1 | -0.1375 |
| CN(C)[C@@H]1C(O)=C(C(N)=O)C(=O)[C@@]2(O)C(O)=C3C(=O)c4c(O)cccc4[C@@](C)(O)[C@H]3C[C@@H]12.Cl [TETRACYCLINE HYDROCHLORIDE] | -0.0001993 |
| CC#C[C@]1(O)CC[C@H]2[C@@H]3CCC4=CC(=O)CCC4=C3[C@@H](c3ccc(N(C)C)cc3)C[C@@]21C [MIFEPRISTONE] | 0.1807 |
| NC12CC3CC(CC(C3)C1)C2.NC12CC3CC(CC(C3)C1)C2.O=C(O)/C=C\C(=O)O | 0.02174 |
| C=C[C@H]1CN2CC[C@H]1C[C@@H]2[C@@H](O)c1ccnc2ccc(OC)cc12.Cl.O | 1.411 |
| C[C@]12C=CC(=O)C=C1CC[C@@H]1[C@@H]2[C@@H](O)C[C@@]2(C)[C@H]1CC[C@]2(O)C(=O)CO [PREDNISOLONE] | 0.3132 |
| CC(C)(O/N=C(\C(=O)N[C@@H]1C(=O)N2C(C(=O)[O-])=C(C[n+]3ccccc3)CS[C@H]12)c1csc(N)n1)C(=O)O.O.O.O.O.O | 0.06868 |
| CC[C@H]1OC(=O)[C@H](C)[C@@H](O[C@H]2C[C@@](C)(OC)[C@@H](O)[C@H](C)O2)[C@H](C)[C@@H](O[C@@H]2O[C@H](C)C[C@H](N(C)C)[C@H]2O)[C@](C)(O)C[C@@H](C)[C@@H]2N[C@@H](COCCOC)O[C@H]([C@H]2C)[C@]1(C)O [DIRITHROMYCIN] | 0.105 |
| C[C@]12CC[C@@H]3c4ccc(O)cc4CC[C@H]3[C@@H]1CCC2=O [ESTRONE] | 0.9303 |
| CC(=O)[C@H]1CC[C@H]2[C@@H]3CC=C4C[C@@H](O)CC[C@]4(C)[C@H]3CC[C@]12C [PREGNENOLONE] | 1.659 |
| CCCCCN(CCCCC)C(=O)C(CCC(=O)[O-])NC(=O)c1ccc(Cl)c(Cl)c1.[Na+] (stereo unspecified) [LORGLUMIDE SODIUM] | 0.5123 |
| CC1(C)S[C@@H]2[C@H](NC(=O)[C@H](NC(=O)N3CCNC3=O)c3ccccc3)C(=O)N2[C@H]1C(=O)[O-].[Na+] [AZLOCILLIN SODIUM] | 0.01854 |
| CCOC(=O)[C@H](CCc1ccccc1)N[C@@H](C)C(=O)N1[C@H](C(=O)O)C[C@H]2CCCC[C@@H]21 [TRANDOLAPRIL] | 0.1383 |
| CC(C)NC[C@@H](O)c1ccc(O)c(O)c1.O=C(O)C(O)C(O)C(=O)O | 0.1733 |
| CC(C(=O)[O-])c1cccc(Oc2ccccc2)c1.CC(C(=O)[O-])c1cccc(Oc2ccccc2)c1.O.O.[Ca+2] (stereo unspecified) [FENOPROFEN CALCIUM] | 0.03953 |
| COCCCOc1ccnc(C[S+]([O-])c2nc3ccccc3[nH]2)c1C.[Na+] (stereo unspecified) | 0.5892 |
| CC(=O)N[C@@H](CC(=O)O)C(=O)N[C@@H](CCC(=O)O)C(=O)O [ISOSPAGLUMIC ACID] | 0.8884 |
| O=C([O-])C[C@H](O)C[C@H](O)/C=C/c1c(C2CC2)nc2ccccc2c1-c1ccc(F)cc1.O=C([O-])C[C@H](O)C[C@H](O)/C=C/c1c(C2CC2)nc2ccccc2c1-c1ccc(F)cc1.[Ca+2] [PITAVASTATIN CALCIUM] | -0.03681 |
| CCN(CC)Cc1cc(Nc2ccnc3cc(Cl)ccc23)ccc1O.Cl.Cl.O.O [AMODIAQUINE HYDROCHLORIDE] | 0.1282 |

| SMILES | Inhibition index |
| --- | --- |
| CC[C@H]1OC(=O)[C@H](C)[C@@H](O[C@H]2C[C@@](C)(OC)[C@@H](O)[C@H](C)O2)[C@H](C)[C@@H](O[C@@H]2O[C@H](C)C[C@H](N(C)C)[C@H]2O)[C@](C)(O)C[C@@H](C)CN(C)[C@H](C)[C@@H](O)[C@]1(C)O [AZITHROMYCIN] | 1.487 |
| C[C@]12CC[C@@H]3c4ccc(O)cc4CC[C@H]3[C@@H]1CC[C@@H]2O [ESTRADIOL] | 0.3797 |
| O=C(O[C@H]1C[N+]2(CCCOc3ccccc3)CCC1CC2)C(O)(c1cccs1)c1cccs1.[Br-] [ACLIDINIUM BROMIDE] | 0.1807 |
| CCCSS/C(CCO)=C(\C)N(C=O)Cc1cnc(C)nc1N | 0.2056 |
| CCC1(c2cccc(O)c2)CCCCN(C)C1.Cl (stereo unspecified) [MEPTAZINOL HYDROCHLORIDE] | 1.137 |
| CC(=O)[C@H]1CC[C@H]2[C@@H]3C=CC4=CC(=O)CC[C@@]4(C)[C@@H]3CC[C@]12C [DYDROGESTERONE] | 0.5447 |
| CC(CCc1ccccc1)NC(C)C(O)c1ccc(O)cc1 (stereo not drawn) [NYLIDRIN] | 1.263 |
| CN(C)CCCN1c2ccccc2Sc2ccccc21.Cl [PROMAZINE HYDROCHLORIDE] | 1.161 |
| C=CCc1ccccc1OCC(O)CNC(C)C.Cl (stereo not drawn) [ALPRENOLOL HYDROCHLORIDE] | 0.02886 |
| O=C1Nc2ccc(Cl)cc2[C@@](C#CC2CC2)(C(F)(F)F)O1 [EFAVIRENZ] | -0.107 |
| CN1CCN2c3ccccc3Cc3ccccc3C2C1.Cl (stereo unspecified) [MIANSERIN HYDROCHLORIDE] | 0.175 |
| C=C1CC[C@@]2(O)[C@H]3Cc4ccc(O)c5c4[C@@]2(CCN3CC2CC2)[C@H]1O5.Cl [NALMEFENE HYDROCHLORIDE] | 1.653 |
| CCCCC(=O)O[C@H]1CC[C@H]2[C@@H]3CCc4cc(O)ccc4[C@H]3CC[C@]12C [ESTRADIOL VALERATE] | -0.4279 |
| CC(C)NCC(O)COc1ccc(CCOCC2CC2)cc1.Cl (stereo unspecified) [BETAXOLOL HYDROCHLORIDE] | 0.6286 |
| C[C@]12CCC(=O)C=C1C=C[C@@H]1[C@@H]2CC[C@@]2(C)[C@H]1CC[C@@]2(O)CCC(=O)[O-].[K+] [CANRENOATE POTASSIUM] | 0.2042 |
| Cc1cc(C2CCCCC2)n(O)c(=O)c1.NCCO [CICLOPIROX OLAMINE] | 0.2225 |
| Cc1cccc(C)c1NC(=O)CC12CCCN1CCC2.Cl | 0.08672 |
| CCOC(=O)c1c(N)sc2c1CCN(Cc1ccccc1)C2.Cl | 0.8505 |
| C[C@H]1O[C@@H](O[C@H]2[C@@H](O)C[C@H](O[C@H]3[C@@H](O)C[C@H](O[C@H]4CC[C@@]5(C)[C@H](CC[C@@H]6[C@@H]5C[C@@H](O)[C@]5(C)[C@@H](C7=CC(=O)OC7)CC[C@]65O)C4)O[C@@H]3C)O[C@@H]2C)C[C@H](O)[C@@H]1O [DIGOXIN] | 0.2267 |
| CCC(=O)[C@@]1(C)[C@H](C)C[C@H]2[C@@H]3CCC4=CC(=O)C=C[C@]4(C)[C@H]3[C@@H](O)C[C@@]21C [RIMEXOLONE] | 0.1893 |
| Cc1ccc(/C(=C\CN2CCCC2)c2ccccn2)cc1.Cl | 0.8569 |
| CC(CCc1ccccc1)NCC(O)c1ccc(O)c(C(N)=O)c1.Cl (stereo not drawn) [LABETALOL HYDROCHLORIDE] | 0.3584 |
| CCOc1ccc2ccccc2c1C(=O)N[C@@H]1C(=O)N2[C@@H]1SC(C)(C)[C@@H]2C(=O)[O-].O.[Na+] [NAFCILLIN SODIUM] | 0.3633 |
| O.O=P(O)(O)C(O)(Cc1cccnc1)P(=O)(O)O | 0.3004 |
| CC(C)(C)NC[C@H](O)c1ccc(O)c(CO)c1.Cl [LEVALBUTEROL HYDROCHLORIDE] | 1.311 |
